Assay outcomes deposited in PubChem BioAssay by several laboratories.
AHR act – human AHR activation; activation, % at 5 µM; AID 2796; 320,000 compounds, 2.5% hits; AHR-responsive luciferase reporter cells, luminescence; in the data active = activation above about 47%;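 note: 0% = vehicle wells and 100% = reference agonist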
Target sequence (P35869 whole entry, looked up): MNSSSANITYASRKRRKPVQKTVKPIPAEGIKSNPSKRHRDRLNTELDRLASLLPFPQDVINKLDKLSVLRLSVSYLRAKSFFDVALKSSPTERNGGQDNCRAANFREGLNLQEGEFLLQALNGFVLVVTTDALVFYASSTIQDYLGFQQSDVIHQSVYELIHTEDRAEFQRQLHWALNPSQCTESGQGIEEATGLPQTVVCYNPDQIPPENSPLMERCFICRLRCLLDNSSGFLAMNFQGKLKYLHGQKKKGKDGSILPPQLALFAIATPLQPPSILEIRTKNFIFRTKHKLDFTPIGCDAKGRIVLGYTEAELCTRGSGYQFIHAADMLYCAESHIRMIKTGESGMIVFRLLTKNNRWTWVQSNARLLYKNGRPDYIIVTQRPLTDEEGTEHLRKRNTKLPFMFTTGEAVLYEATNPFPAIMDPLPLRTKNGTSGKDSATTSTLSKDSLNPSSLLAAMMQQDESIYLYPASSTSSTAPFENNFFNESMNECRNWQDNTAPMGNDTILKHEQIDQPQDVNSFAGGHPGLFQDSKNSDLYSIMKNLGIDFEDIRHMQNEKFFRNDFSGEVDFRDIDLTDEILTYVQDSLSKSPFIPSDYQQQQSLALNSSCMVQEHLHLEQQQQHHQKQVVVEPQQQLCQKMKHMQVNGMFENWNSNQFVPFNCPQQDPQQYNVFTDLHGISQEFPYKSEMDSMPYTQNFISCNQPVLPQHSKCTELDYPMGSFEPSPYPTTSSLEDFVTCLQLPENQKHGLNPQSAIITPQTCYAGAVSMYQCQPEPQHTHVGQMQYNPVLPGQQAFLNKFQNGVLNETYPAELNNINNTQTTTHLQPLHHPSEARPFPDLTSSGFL
GRIN3A LBD mod – modulators (binders) of human NR3A ligand-binding domain. NR3A LBD differential scanning fluorimetry, Tm shift; 0% = protein alone, 100% = glycine-bound protein. Tm shift relative to glycine control, % at 25 µM. 340,000 compounds, 2.5% hits;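 active = melting temperature shift of at least 10% of the positive control shift, at one fixed dose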
NTR1 ag – NTR1 (human) agonism | NTR1-U2OS beta-arrestin-GFP spot imaging, agonist mode | activation, % at 20 µM | 330,000 compounds, 0.17% hits;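 active = activation at or above 40% of the spot to cytoplasm intensity ratio, with at least 20 cells analyzed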;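 note: 0% = DMSO without peptide and 100% = 100 nM NTR1 peptide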
AI-2 QS modul – Vibrio harveyi AI-2 quorum sensing modulation; activity change, % at 7.5 µM; Vibrio harveyi JMH597 AI-2 luminescence/OD600 ratio, 9 h; hits give low values; strain lacks LuxN and CqsS sensors; 0 = neutral-control median; 300,000 compounds, 0.4% hits; in the data active = activity change below about -75%, passing the limit was not always enough;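 note: luminescence divided by OD600 gain over 9 h not by final OD600 alone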
Mot1-301 SUMO – inhibitors of SUMOylation pathway: yeast Mot1-301 growth rescue. S. cerevisiae Mot1-301 growth rescue, ATP luminescence, 38.5C; percent above DMSO median, 100 means doubled. growth rescue, % at 18.8 µM. 320,000 compounds, 1% hits;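 active = every valid replicate shows activation above 250% relative to neutral control wells; inactive = the rest, any valid replicate at or below 250%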;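 note: OY570 slx delta 5 strain wells were the positive control but not used for scaling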
H9c2 protect – modulators protecting cardiomyocytes from myocardial damage; H9c2 cardiomyocytes, H2O2 injury protection, ATPLite, 2 h; protection from H2O2 cell death, % at 20 µM; 360,000 compounds, 0.63% hits; AID 588492;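 active = compounds giving at least 50% protection of heart cells from peroxide-induced death in the single-dose screen, raw or plate-pattern-corrected value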;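 note: 0% = DMSO wells with peroxide and 100% = DMSO wells without peroxide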
* marks the source's active call; other numbers are inactive results; ? = inconclusive; nt = no result shown. This is a sample that favours compounds with a hit; in the whole collection about 6.2% have one here.

SMILES	AHR act	GRIN3A LBD mod	NTR1 ag	AI-2 QS modul	Mot1-301 SUMO	H9c2 protect
COc1ccc(C(=O)c2c3ccccc3[n+]([O-])n2CCC(N)=O)cc1	4	-2	0	10	6	-1
Cc1cc(SCC(=O)N/N=C/c2ccc(O)c(O)c2)nc2ccccc12	11	6	4	10	12	40
Cc1ccccc1CSCC(=O)c1c(N)n(C)c(=O)n(C)c1=O	8	11*	0	14	-7	3
CCCCCCCCCCCCCCCCCCNc1ccn(C2OC(COP(=O)(O)OCC3OC(n4cc(F)c(=O)[nH]c4=O)CC3O)C(O)C2O)c(=O)n1 (stereo not given)	nt	0	nt	nt	nt	-2
COc1ccc(N(CC(=O)NCCSc2ccccc2)S(=O)(=O)c2ccccc2)c(OC)c1	1	1	0	nt	-15	56*
CC(C)(C)C1=NN=C2c3ccccc3C(=O)C21 (stereo not given)	2	0	-2	20	675*	-5
CC(C)Cn1c(N)c(C(=O)COC(=O)CCc2nc3ccccc3c(=O)[nH]2)c(=O)n(C)c1=O	-1	-1	-2	nt	-9	54*
O=C(N/N=C/c1ccc(O)cc1)c1ccc(NC(=O)c2ccccc2Br)cc1	1	18*	-1	26	nt	14
Cc1ccc(S(=O)(=O)N(C)c2ccc(C(=O)Nc3ccccc3C(=O)N3CCOCC3)cc2)cc1	5	0	2	28	141	3
Nc1ccc2c(c1)C(=NO)c1cc([N+](=O)[O-])ccc1-2	nt	28*	nt	nt	nt	-3
CCN(CC)S(=O)(=O)c1cc(NC(=O)Cn2ncc(Cl)c(Cl)c2=O)ccc1C	1	-2	0	-55	92	-26
COc1cccc(NC(=O)CN(C)C(=O)CCCc2nc3ccccc3s2)c1	-1	0	0	5	103	-3
COc1ccccc1CNS(=O)(=O)c1cc(C(=O)N(C)Cc2cccnc2)c(Cl)cc1Cl	nt	2	nt	nt	nt	1
CN(C)c1nc(N)ncc1-c1ccc(Oc2ccccc2)cc1	6	0	0	9	42	-10
CC1(Cc2ccc(OC(F)(F)F)cc2)C(=O)Nc2ccc(S(=O)(=O)NC3CCCCC3)cc21 (stereo not given)	nt	nt	nt	nt	nt	-8
CC(C)(CO)NC(=O)c1ccc2c(c1)C(=O)c1ccccc1-2	6	1	5	-5	-15	4
CCNc1nc(N)nc(-c2cc(Cl)ccc2O)n1	28	-20	3	-13	39	-8
FC(F)Oc1ccc(NC(=S)NC23CC4CC(CC(C4)C2)C3)cc1	1	12*	13	26	4	-9
CC(C)c1cccc(C(C)C)c1NC(=O)OC1CCCCC1	nt	nt	nt	nt	nt	-2
CCC(C)(C)n1nnnc1C(c1ccc(O)c(OC)c1)N1CCN(c2nc3ccccc3s2)CC1 (stereo not given)	3	-23	0	24	9	13
Cc1cc(C)nc(NC(=O)c2ccc3c(c2)OCO3)c1	8	nt	2	14	371	nt
CC(=O)NCCC(=O)NCC1(N(C)Cc2ccccc2)Cc2ccccc2C1	nt	1	0	4	-6	-1
COc1cc(NC(=O)c2c(Cl)cnn2C)c(OC)cc1Cl	4	-2	0	26	-2	-10
O=C(Nc1nnc(-c2ccccc2Cl)o1)c1nc2ccccc2s1	16	-11	19	101	12	32
CC(C)(C)OC(=O)NCCc1nnc(SCc2ccccc2Cl)o1	2	2	-2	13	-14	-2
SMILES	AHR act	GRIN3A LBD mod	NTR1 ag	AI-2 QS modul	Mot1-301 SUMO	H9c2 protect
O=C(O)c1cccc(N/N=C/c2cn(-c3ccccc3)nc2-c2cccs2)c1	54*	-4	0	-16	-29	-15
O=S(=O)(Nc1cccc2cccnc12)c1ccccc1	-2	0	10	-1	210	19
Fc1ccc(C2c3[nH]c4ccccc4c3CCN2CCCn2cccn2)cc1 (stereo not given)	29	0	1	10	-29	6
COc1ccc(/C=N/NC(=O)c2ccc3ccccc3c2)cc1OS(=O)(=O)c1ccc(NC(C)=O)cc1	6	28*	3	22	12	38
O=C(Cc1n[nH]c(=O)c2ccccc12)Nc1cc(C(F)(F)F)ccc1-n1cncn1	nt	2	1	nt	nt	3
Cc1ccc(NC(=O)Cn2c3ccc(F)cc3c3nc4n(c(=O)c32)CCS4)cc1F	1	12*	1	8	52	-11
C#CCOCCOCCOCCNc1nc(N2CCN(C(=O)CCCCCCCCCCNC(=O)Cn3cc(CCCCCN)nn3)CC2)nc(N2CCN(C(=O)CCCCCCCCCCNC(=O)[C@H]([C@@H](C)CC)n3cc(CCCCCN)nn3)CC2)n1	-2	28*	6	nt	-7	3
O=C(CN1CCN(C(=O)c2ccco2)CC1)Nc1cc(C(F)(F)F)ccc1Cl	-4	14*	0	14	3	-11
Cc1ccc(-c2cc(=O)c3cc(Cl)ccc3[nH]2)cc1	18	nt	1	10	5	nt
O=[N+]([O-])c1ccc(/C=N/N=C/c2ccc([N+](=O)[O-])o2)o1	nt	2	nt	nt	nt	-22
N#Cc1c(C(F)(F)F)cc(-c2ccccc2)nc1SCc1nc(N)nc(N2CCOCC2)n1	4	16*	-2	16	21	-4
Clc1ccc(-c2csc(N/N=C\c3cccnc3)n2)cc1	-2	4	7	14	5	-4
O=C(CNC(=O)c1ccccn1)N/N=C/c1ccc2c(c1)OCO2	68*	-2	1	?	7	-3
S=c1[nH]nc(-c2ccc(Br)cc2)n1Cc1ccccc1	7	14*	4	13	13	-7
COc1nc(N/N=C/c2ccc(-c3ccccc3[N+](=O)[O-])o2)nc(N2CCOCC2)n1	50*	-2	0	31	-1	38
CC(C)C(=O)Nc1ccc(N2CCCC2)c(Cl)c1	0	-4	2	11	497*	-7
O=C(CN1c2ccccc2Sc2ccccc21)N/N=C/c1ccccc1	0	5	19	-3	18	-7
Cc1ccc(NC(=O)Nc2ccc3c(c2)C(=O)OC3)cc1Cl	-1	24*	1	11	-6	1
Cc1ccc(-c2cc(C(=O)Nc3ccc(S(=O)(=O)Nc4ncccn4)cc3)[nH]n2)c(O)c1C	-2	10*	3	9	3	-3
O=C(CN1CCOCC1)Nc1cc(C(F)(F)F)ccc1Cl	4	1	-2	nt	75	-6
CCC(=O)N/C(N)=N/c1nc(C)c2cc(C)c(C)cc2n1	50*	0	3	42	-3	4
N#C/C(=N\Nc1cccc(C(F)(F)F)c1)C(=O)c1csc(-c2cccnc2)n1	1	11*	4	87	22	-13
COc1cc2cc3c(N)c(C(=O)NCc4ccco4)sc3nc2cc1OC	-5	0	1	9	2	58*
CCOC(=O)c1ccc(-c2ccc(/C=C(\C#N)C(=O)NCC3CCCO3)o2)cc1 (stereo not given)	9	2	13	17	11	52*
CCNC(=S)N/N=C/c1cc(Br)cc(Br)c1OC	63*	-3	9	32	2	-6
